From PubChem BioAssay (Tox21) come the findings set out here.

Structures are written as SMILES. Values joined by “and” are separate entries in the source; they are usually repeats but may differ in a detail not shown here. Identical values can stand only once. Records with an inconclusive call do not appear. The source holds several records for some structures; these can differ, active in one and inactive in another. Active and inactive are the calls of the source. Unless noted, calls come from the whole dose curve; as a rule, active = well fitted curve in the direction sought with a large enough effect in the repeat runs; inconclusive = weak or mixed curves; inactive = no such curve, though single readings can be large; an effect the other way counts as inactive or inconclusive.

Experiment [1] is described as follows: qHTS assay to identify small molecule antagonists of the sonic hedgehog signaling (Shh) pathway (AID 1259369; calls by dose curve; note: nearly all actives have a fitted effect of over 45% in size; note: potency is the fitted concentration of half-maximal effect). The method in brief: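 Inhibition of Shh signalling is measured as reduced Gli1-response-element firefly luciferase output in an NIH/3T3-derived stable reporter clone stimulated with conditioned medium for 24hr.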
A general note: Quantitative high-throughput screening tests each substance at several concentrations.

The nature of experiment [2]: qHTS assay to identify small molecule agonists of the estrogen receptor beta (ER-beta) signaling pathway - cell viability counter screen (AID 1259380). Note: nearly all actives have a fitted effect of over 30% in size. Note: potency is the fitted concentration of half-maximal effect. The method in brief:
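Same-well viability counter screen. Cells: ER-beta-UAS-bla HEK293T, plated 6 hr before compound, in 2% charcoal-stripped FBS. Compound exposure 16 hr, 37C; viability by CellTiter-Glo luminescence after 30 min at room temperature.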

The nature of experiment [3]: qHTS assay to identify small molecule agonists of the estrogen receptor alpha (ER-alpha) signaling pathway in the presence of an antagonist - cell viability counter screen (AID 1259386).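 Note: cells exposed to compounds for 22 h at 37 °C before the viability read; nearly all actives have a fitted effect of over 30% in size.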 Note: potency is the fitted concentration of half-maximal effect. Put shortly:
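Cells are starved of estrogens for 5 days in charcoal-stripped serum, seeded for 24hr and co-treated with ICI-182,780 (10.0nM final) and test compounds. After 22hr at 37C, viability is read as CellTiter-Fluor fluorescence.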

The target in experiment [4] is Progesterone receptor (Homo sapiens) (UniProt P06401). Kind of experiment: qHTS assay to identify small molecule antagonists of the progesterone receptor (PR) signaling pathway (AID 1346795; active = well fitted inhibition curve with a large enough effect in the signal ratio in the repeat runs, not every such curve was filed as active; the % refers to the signal ratio; note: potency is the fitted concentration of half-maximal effect). The method in brief: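 Antagonist mode with agonist R5020 at 1 nM final and 16 hr incubation at 37C. Reporter was beta-lactamase driven by UAS in HEK293T (PR-UAS-bla), 2% charcoal-stripped serum; signal from LiveBLAzer FRET substrate, 2 hr at room temperature.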
Sequence of Progesterone receptor (Homo sapiens) (P06401 whole entry, looked up): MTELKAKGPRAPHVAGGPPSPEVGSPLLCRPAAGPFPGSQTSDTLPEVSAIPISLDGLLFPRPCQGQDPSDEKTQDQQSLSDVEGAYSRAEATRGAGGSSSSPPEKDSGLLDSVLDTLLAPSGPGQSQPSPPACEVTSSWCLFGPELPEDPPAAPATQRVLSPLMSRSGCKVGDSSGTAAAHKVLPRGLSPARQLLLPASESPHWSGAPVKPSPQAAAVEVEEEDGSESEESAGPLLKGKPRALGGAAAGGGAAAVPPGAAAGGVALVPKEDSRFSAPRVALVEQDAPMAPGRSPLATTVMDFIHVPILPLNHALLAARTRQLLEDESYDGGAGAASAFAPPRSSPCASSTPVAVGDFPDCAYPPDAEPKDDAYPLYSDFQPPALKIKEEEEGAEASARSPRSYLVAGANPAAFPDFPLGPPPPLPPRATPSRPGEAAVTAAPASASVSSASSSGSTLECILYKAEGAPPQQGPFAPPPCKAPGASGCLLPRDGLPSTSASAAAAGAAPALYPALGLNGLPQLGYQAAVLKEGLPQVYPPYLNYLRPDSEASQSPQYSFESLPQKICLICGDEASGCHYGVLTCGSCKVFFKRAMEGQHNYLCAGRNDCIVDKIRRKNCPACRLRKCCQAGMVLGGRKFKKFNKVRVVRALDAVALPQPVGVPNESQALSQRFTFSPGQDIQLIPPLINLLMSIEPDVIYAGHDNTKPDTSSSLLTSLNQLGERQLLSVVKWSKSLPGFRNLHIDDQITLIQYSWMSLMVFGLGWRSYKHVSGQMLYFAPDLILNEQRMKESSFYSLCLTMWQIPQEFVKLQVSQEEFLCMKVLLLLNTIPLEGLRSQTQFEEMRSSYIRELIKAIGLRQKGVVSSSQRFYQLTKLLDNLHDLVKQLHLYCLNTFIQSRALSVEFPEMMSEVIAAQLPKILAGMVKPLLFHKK

The nature of experiment [5]: qHTS assay to identify small molecule antagonists of the progesterone receptor (PR) signaling pathway - cell viability counter screen (AID 1346798). Note: nearly all actives have a fitted effect of over 50% in size. Note: potency is the fitted concentration of half-maximal effect. The method in brief:
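Cytotoxicity read as CellTiter-Glo luminescence (30 min, room temperature) in the same wells as the beta-lactamase readout. HEK293T PR-UAS-bla cells in charcoal-stripped 2% FBS received compound and R5020, then 16 h at 37C, 5% CO2.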

A short description of experiment [6]: qHTS assay to identify small molecule agonists of the progesterone receptor (PR) signaling pathway - cell viability counter screen (AID 1346799; calls by dose curve; note: nearly all actives have a fitted effect of over 45% in size; note: potency is the fitted concentration of half-maximal effect). The method in brief: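 Cytotoxicity measured by CellTiter-Glo luminescence (30 min, RT) in the same wells as the PR beta-lactamase agonist read. Those HEK293T cells had 16 h compound treatment at 37 C in 2% charcoal-stripped FBS medium.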

Experiment [7] in a line: qHTS assay to identify small molecule agonists of the TGF-beta/Smad signaling pathway - cell viability counter screen (AID 1346829). Note: nearly all actives have a fitted effect of over 45% in size. Note: potency is the fitted concentration of half-maximal effect. The method in brief:
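Luminescence from CellTiter-Glo, read after a 30 min room-temperature incubation, gives cell viability of SBE-bla HEK 293T cells treated 5 hr with compounds at 37 C.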

Experiment [8] is described as follows: qHTS assay to identify small molecule agonists of the TGF-beta/Smad signaling pathway (AID 1346859; active = well fitted activation curve with a large enough effect in the signal ratio in the repeat runs, not every such curve was filed as active; the % refers to the signal ratio; note: series mostly up to about 77 µM). The method in brief: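 Fluorescence (ex 405 nm; em 460 and 530 nm) was read 2 h after LiveBLAzer FRET substrate at RT. The preceding compound treatment of overnight-plated SBE-bla HEK293T cells lasted 5 h at 37 C.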
The target in experiment [9] is Estrogen receptor beta (Homo sapiens) (UniProt Q92731). As to the kind of experiment: qHTS assay to identify small molecule agonists of the estrogen receptor beta (ER-beta) signaling pathway (AID 1259377; active = well fitted activation curve with a large enough effect in the signal ratio in the repeat runs, not every such curve was filed as active; the % refers to the signal ratio; note: potency is the fitted concentration of half-maximal effect). The method in brief: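 Ratiometric beta-lactamase FRET read-out came after 2 h substrate loading at room temperature. It followed 16 h compound treatment at 37C of GripTite HEK293T cells carrying a UAS-bla reporter, plated in 2% charcoal-stripped FBS medium.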
Sequence of Estrogen receptor beta (Homo sapiens) (Q92731 whole entry, looked up): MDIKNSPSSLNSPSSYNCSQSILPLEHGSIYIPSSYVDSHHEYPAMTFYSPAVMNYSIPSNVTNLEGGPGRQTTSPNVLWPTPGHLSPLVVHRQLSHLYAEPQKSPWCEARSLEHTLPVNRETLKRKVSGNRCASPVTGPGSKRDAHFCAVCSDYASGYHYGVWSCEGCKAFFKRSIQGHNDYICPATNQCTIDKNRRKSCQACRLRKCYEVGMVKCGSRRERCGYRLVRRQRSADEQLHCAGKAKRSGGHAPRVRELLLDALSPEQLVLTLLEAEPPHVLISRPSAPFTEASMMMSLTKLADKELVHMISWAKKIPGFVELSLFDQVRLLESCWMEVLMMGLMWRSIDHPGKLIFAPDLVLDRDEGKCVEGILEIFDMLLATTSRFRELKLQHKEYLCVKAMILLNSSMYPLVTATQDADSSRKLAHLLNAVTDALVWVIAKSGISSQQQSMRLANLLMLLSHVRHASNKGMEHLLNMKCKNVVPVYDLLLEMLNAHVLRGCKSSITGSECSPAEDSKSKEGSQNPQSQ

Experiment [10] has the same target. Kind of experiment: qHTS assay to identify small molecule antagonists of the estrogen receptor beta (ER-beta) signaling pathway (AID 1259378; active = well fitted inhibition curve with a large enough effect in the signal ratio in the repeat runs, not every such curve was filed as active; the % refers to the signal ratio). The method in brief: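 ER-beta-UAS-bla HEK293T cells in 2% charcoal-stripped FBS medium treated with compound plus 1nM final 17-beta-estradiol for 16 hr at 37C. Beta-lactamase reporter read by FRET substrate fluorescence after 2 hours at room temperature.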

The nature of experiment [11]: qHTS assay to identify small molecule agonists of the androgen receptor (AR) signaling pathway in the presence of an antagonist - cell viability counter screen (AID 1259379). Note: nearly all actives have a fitted effect of over 25% in size. Note: potency is the fitted concentration of half-maximal effect. The method in brief: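 Fluorescence from CellTiter-Fluor, added after 15 hr and read 1 hr later, gave cell viability. Cells were MDA-kb2 exposed to compounds (15 concentrations) in the presence of 3.0uM nilutamide at 37C, 0% CO2.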

Experiment [12] can be described thus: qHTS assay to identify small molecule antagonists of the estrogen receptor beta (ER-beta) signaling pathway - cell viability counter screen (AID 1259382). Note: nearly all actives have a fitted effect of over 55% in size. Note: potency is the fitted concentration of half-maximal effect. The method in brief: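 Following a 6 hr plating period, HEK293T cells carrying a UAS-driven beta-lactamase reporter under ER-beta control received compounds and 1nM E2 (final). After 16 hr at 37C and 2 hr substrate loading, CellTiter-Glo luminescence indicated viability.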

Experiment [13] has as its target Estrogen receptor (Homo sapiens) (UniProt P03372). Kind of experiment: qHTS assay to identify small molecule agonists of the estrogen receptor alpha (ER-alpha) signaling pathway in the presence of an antagonist (AID 1259383; calls by dose curve; note: top concentration of the series differs between compounds; nearly all actives have a fitted effect of over 15% in size). The method in brief:
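Cells are hormone-deprived for 5 days (charcoal-stripped FBS, no phenol red), plated for 24hr, spiked with 10.0nM ICI-182,780, then dosed at 15 concentrations. After 22hr at 37C, ONE-Glo luminescence reports ERE-luciferase activity.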

The nature of experiment [14]: qHTS assay to identify small molecule agonists or antagonists of the thyroid stimulating hormone receptor (TSHR) signaling pathway - wild type cell line counter screen (AID 1259384; calls by dose curve). Put shortly: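 Wild-type Hek293 cells, 800/well, 18 h at 37C, then compound with Ro20-1724 for 30 min RT. cAMP by HTRF (cAMP-d2/anti-cAMP cryptate), 1 h RT, fluorescence read. 15 concentrations, triplicates.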

In experiment [15] the target is Thyrotropin receptor (Homo sapiens) (UniProt P16473). As to the kind of experiment: qHTS assay to identify small molecule antagonists of the thyroid stimulating hormone receptor (TSHR) signaling pathway (AID 1259385; calls by dose curve; note: nearly all actives have a fitted effect of over 20% in size). Put shortly: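 TSHR-HEK293 cells (800/well) plated 18 h, then compounds with Ro20-1724 and TSH at 1.5 ng/mL final, 30 min at room temperature. cAMP quantified by HTRF (cAMP-d2/anti-cAMP-cryptate, 1 h); 15 concentrations in triplicate.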
Sequence of Thyrotropin receptor (Homo sapiens) (P16473 whole entry, looked up): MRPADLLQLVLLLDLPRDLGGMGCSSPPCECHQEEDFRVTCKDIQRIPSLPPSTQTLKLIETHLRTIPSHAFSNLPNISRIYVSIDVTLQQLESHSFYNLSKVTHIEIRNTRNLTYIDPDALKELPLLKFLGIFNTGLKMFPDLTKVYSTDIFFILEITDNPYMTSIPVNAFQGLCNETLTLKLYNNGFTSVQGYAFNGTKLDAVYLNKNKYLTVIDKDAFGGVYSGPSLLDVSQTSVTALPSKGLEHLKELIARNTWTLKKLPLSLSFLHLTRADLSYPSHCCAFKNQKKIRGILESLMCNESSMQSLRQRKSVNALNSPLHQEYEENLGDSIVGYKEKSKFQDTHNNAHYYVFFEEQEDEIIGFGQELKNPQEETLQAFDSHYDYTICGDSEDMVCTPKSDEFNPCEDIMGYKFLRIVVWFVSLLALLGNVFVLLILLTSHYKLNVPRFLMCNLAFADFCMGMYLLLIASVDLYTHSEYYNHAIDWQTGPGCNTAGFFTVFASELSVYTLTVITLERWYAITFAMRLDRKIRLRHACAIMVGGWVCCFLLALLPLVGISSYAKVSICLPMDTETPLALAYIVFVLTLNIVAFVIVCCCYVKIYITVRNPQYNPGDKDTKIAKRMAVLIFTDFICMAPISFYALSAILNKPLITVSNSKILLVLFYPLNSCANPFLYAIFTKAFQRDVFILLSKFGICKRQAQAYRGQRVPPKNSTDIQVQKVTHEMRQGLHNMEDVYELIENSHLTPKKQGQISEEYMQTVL

Experiment [16] has as its target Progesterone receptor (Homo sapiens) (UniProt P06401). As to the kind of experiment: qHTS assay to identify small molecule agonists of the progesterone receptor (PR) signaling pathway (AID 1346784; calls by dose curve; note: nearly all actives have a fitted effect of over 30% in size; note: potency is the fitted concentration of half-maximal effect). Put shortly: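 Agonist qHTS: compounds pinned onto 3,000 PR-UAS-bla HEK 293T cells per well in charcoal-stripped serum medium, 16hr at 37C, then beta-lactamase activity measured by LiveBLAzer FRET fluorescence after 2 hours at room temperature.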

Experiment [17] is described as follows: qHTS assay to identify small molecule antagonists of the TGF-beta/Smad signaling pathway - cell viability counter screen (AID 1346824). Note: nearly all actives have a fitted effect of over 50% in size. Note: potency is the fitted concentration of half-maximal effect. The method in brief:
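SBE-bla HEK 293T cells, incubated overnight, then compound plus 0.25 ng/mL TGF-beta1 (stock added) for 5 hr at 37 C. Viability was read in the same wells by CellTiter-Glo luminescence after 30 min at room temperature.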

Experiment [18] deals with Thyrotropin-releasing hormone receptor (Homo sapiens) (UniProt P34981). Kind of experiment: qHTS assay to identify small molecule antagonists of the thyrotropin-releasing hormone receptor (TRHR) signaling pathway (AID 1346877; active = well fitted inhibition curve with a large enough effect in the repeat runs, not every such curve was filed as active; note: potency is the fitted concentration of half-maximal effect). Put shortly:
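Cells (TRHR-HEK293) are plated and kept 18 h at 37 °C/5% CO2. A calcium-sensitive dye is added for 2 h, compound follows for 5 min at room temperature, and TRH is then given at 1 nM final.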

Experiment [19] has the same target. Kind of experiment: qHTS assay to identify small molecule agonists of the thyrotropin-releasing hormone receptor (TRHR) signaling pathway (AID 1346891; calls by dose curve; note: series mostly up to about 58 µM). The method in brief: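 Agonist-mode intracellular calcium readout: kinetic fluorescence over 3 min at 1 s intervals after compound addition to TRHR-HEK293 cells (18 h seeded, 2 h dye-loaded at 37 C). Fifteen concentrations, triplicates.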

Experiment [20] concerns the target Androgen receptor (Homo sapiens) (UniProt P10275). Kind of experiment: qHTS assay to identify small molecule agonists of the androgen receptor (AR) signaling pathway in the presence of an antagonist (AID 1259381; calls by dose curve; note: nearly all actives have a fitted effect of over 15% in size; note: potency is the fitted concentration of half-maximal effect). Put shortly:
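Cells are MDA-kb2 (human breast carcinoma, MMTV-luc, AR/GR responsive). Nilutamide is present at 3.0uM final throughout; compounds are added at 15 concentrations and incubated 16hr at 37C before ONE-Glo luminescence detection.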
% is set by controls: 0 for no effect and ±100 for the full control effect.

Sequence of Estrogen receptor (Homo sapiens) (P03372 whole entry, looked up): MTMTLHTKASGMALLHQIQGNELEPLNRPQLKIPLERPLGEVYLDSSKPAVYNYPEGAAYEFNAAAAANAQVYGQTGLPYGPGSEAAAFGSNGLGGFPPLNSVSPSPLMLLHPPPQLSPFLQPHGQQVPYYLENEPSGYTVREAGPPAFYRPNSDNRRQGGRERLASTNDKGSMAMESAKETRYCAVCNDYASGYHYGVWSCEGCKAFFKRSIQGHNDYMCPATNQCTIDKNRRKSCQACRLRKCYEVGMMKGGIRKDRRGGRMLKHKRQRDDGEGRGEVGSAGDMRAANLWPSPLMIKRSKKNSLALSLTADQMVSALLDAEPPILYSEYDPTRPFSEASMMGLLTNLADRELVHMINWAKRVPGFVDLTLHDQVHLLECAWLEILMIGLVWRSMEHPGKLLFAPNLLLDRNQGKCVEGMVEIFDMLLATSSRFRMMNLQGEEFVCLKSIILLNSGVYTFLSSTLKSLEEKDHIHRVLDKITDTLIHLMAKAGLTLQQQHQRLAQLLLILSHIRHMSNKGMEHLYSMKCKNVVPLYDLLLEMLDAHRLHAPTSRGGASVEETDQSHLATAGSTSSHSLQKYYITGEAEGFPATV
Sequence of Thyrotropin-releasing hormone receptor (Homo sapiens) (P34981 whole entry, looked up): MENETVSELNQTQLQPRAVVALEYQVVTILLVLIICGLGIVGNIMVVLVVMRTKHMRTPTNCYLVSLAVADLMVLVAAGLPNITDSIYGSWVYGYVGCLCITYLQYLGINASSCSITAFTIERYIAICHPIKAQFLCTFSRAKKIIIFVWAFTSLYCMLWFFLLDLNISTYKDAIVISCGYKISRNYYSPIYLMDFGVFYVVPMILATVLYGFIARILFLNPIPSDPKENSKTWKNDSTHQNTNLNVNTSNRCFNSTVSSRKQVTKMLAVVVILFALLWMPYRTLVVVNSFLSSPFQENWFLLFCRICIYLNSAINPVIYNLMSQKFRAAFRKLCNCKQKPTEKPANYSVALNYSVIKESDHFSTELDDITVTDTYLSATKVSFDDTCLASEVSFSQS
Sequence of Androgen receptor (Homo sapiens) (P10275 whole entry, looked up): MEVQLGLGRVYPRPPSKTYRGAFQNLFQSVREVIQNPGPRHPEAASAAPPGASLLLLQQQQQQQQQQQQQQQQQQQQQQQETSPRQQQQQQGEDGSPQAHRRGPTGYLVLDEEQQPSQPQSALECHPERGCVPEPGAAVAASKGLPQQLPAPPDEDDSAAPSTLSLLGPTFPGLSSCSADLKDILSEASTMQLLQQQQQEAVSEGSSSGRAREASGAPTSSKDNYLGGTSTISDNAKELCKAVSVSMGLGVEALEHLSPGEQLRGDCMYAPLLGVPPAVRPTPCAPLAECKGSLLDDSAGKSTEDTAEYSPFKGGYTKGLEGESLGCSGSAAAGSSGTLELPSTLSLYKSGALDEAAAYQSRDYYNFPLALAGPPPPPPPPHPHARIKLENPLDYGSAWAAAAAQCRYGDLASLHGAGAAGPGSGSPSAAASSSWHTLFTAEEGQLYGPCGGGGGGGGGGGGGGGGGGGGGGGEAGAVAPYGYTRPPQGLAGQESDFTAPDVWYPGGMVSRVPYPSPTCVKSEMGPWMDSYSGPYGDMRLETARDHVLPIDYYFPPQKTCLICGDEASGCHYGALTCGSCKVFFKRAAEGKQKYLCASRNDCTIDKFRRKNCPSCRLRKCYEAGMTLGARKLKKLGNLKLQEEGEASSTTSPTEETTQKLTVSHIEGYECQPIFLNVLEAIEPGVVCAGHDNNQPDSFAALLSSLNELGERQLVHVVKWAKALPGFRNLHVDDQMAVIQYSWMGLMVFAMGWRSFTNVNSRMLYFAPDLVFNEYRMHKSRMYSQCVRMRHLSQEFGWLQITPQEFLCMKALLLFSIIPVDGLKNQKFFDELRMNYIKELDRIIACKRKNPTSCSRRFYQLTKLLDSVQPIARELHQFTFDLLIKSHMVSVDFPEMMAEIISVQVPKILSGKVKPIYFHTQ

As for `CC(=O)[O-].CC(=O)[O-].O.O.[Cd+2]`, the Potency in [1] was 1.07 µM (active); in experiment [2], 60.3 µM (active); in experiment [3], 60.3 µM (active); in [4], 0.603 µM (active); in [5], 19.1 µM (active); in experiment [6], 15.1 µM (active). Moreover, the Potency result in experiment [7] was “inactive”. Moreover, the result in experiment [8] was inactive.
With `CC(C)(COCC1CO1)COCC1CO1` (stereo not given), the Potency result in experiment [9], in [10], in experiment [11], in experiment [2], in experiment [12] and in [13] was “inactive” throughout. Further, the Potency entry in experiment [15], in experiment [3], in experiment [16], in experiment [4], in experiment [5] and in experiment [17] was “inactive” each time. Also, the Potency result in experiment [7], in experiment [18] and in [19] was “inactive” in each case. In addition, the molecule was classed as inactive in experiment [14] and in experiment [8].
For the molecule `O=c1[nH]c2ccccc2n1C1CCN(CCCC(c2ccc(F)cc2)c2ccc(F)cc2)CC1`, the Potency entry in experiment [9], in [13] and in experiment [15] was “inactive” throughout. Also, the Potency in experiment [11] was 24.3 µM (active); in [2], 27.3 µM (active) and 21.1 µM (active); in experiment [3], 54.5 µM (active); in experiment [4], 26.6 µM (active); in experiment [5], 30.6 µM (active); in experiment [7], 49 µM (active) and inactive. Moreover, the outcome in experiment [14] and in [8] was inactive.
Turning to `N#CC(Cl)Cl`, the Potency entry in experiment [9], in experiment [11], in [2], in experiment [12], in experiment [15] and in [4] was “inactive” in each case. Moreover, the Potency entry in [5], in experiment [6], in [17] and in experiment [18] was “inactive” in each case. For the same molecule, the Potency in experiment [20] was 47.3 µM (active); in experiment [16] it was 5.3 µM (active). Also, the outcome in [14] and in experiment [8] was inactive.
As to `CCCCCCCCCCCCCCCC[n+]1ccccc1`, the Potency in experiment [1] was 508 nM (active) and 30.6 nM (active) and 21.4 nM (active); in [12] it was 29.8 µM (active) [middle of 4 runs]; in experiment [3], 71.7 µM (active) and 61.1 µM (active) and 60.3 µM (active); in experiment [5], 50.8 µM (active) and 61.1 µM (active) and 60.3 µM (active); in experiment [17] it was 43.6 µM (active) [middle of 4 runs]; in experiment [7], 54.2 µM (active) [middle of 4 runs]. The Potency entry in experiment [13] and in experiment [16] was “inactive” each time.
As for `Clc1ccc(CSC(Cn2ccnc2)c2ccc(Cl)cc2Cl)cc1` (stereo not given), the Potency entry in experiment [1], in [17] and in experiment [18] was “inactive” each time. Further, the Potency in experiment [2] and in experiment [12] was 13.3 µM (active) each time. Further, the molecule was called inactive in [14] and in experiment [8].
Take `COP(=S)(OC)Oc1cc(Cl)c(Br)cc1Cl`: the Potency entry in experiment [9], in experiment [11], in experiment [2], in experiment [20], in [12] and in experiment [13] was “inactive” throughout. The Potency entry in experiment [16], in experiment [17], in experiment [7], in experiment [18] and in experiment [19] was “inactive” throughout. For the same molecule, the molecule was called inactive in experiment [14] and in experiment [8].
Regarding `BrC(Br)C(Br)(Br)Br`, the Potency is 61.5 µM (active) in experiment [1] and 34 µM (active) in [18]. Besides, the Potency result in experiment [12], in [13], in [15], in experiment [3], in experiment [16] and in [4] was “inactive” throughout. Moreover, the Potency result in experiment [5], in experiment [6], in experiment [17], in experiment [7] and in experiment [19] was “inactive” throughout. Further, the molecule was called inactive in experiment [14] and in experiment [8].
With `Oc1cccc(-c2ccccc2)c1`, the Potency in [9] was 17.2 µM (active). For the same molecule, the Potency entry in experiment [11], in experiment [2], in experiment [12], in experiment [15], in experiment [3] and in experiment [16] was “inactive” throughout. The Potency result in experiment [5], in [17] and in experiment [7] was “inactive” in each case. The call in [14] and in experiment [8] was inactive.
